High-throughput results from PubChem BioAssay.
Hits are enriched below; roughly 12% of the tested compounds scored in any of these assays.
VP16 counter: Gal4-VP16 reporter inhibition counter-screen. Drosophila S2 Gal4-VP16 UAS-luciferase, luminescence, 20 h. Potency, µM (highest dose often 53.6 µM), for inactives: top-dose activity, negative = inhibition, usual class: inhibitors. actives 3.5% (n = 310,000);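 note: Gal4-VP16 expression switched on by copper sulfate through the metallothionein promoter; nearly all actives have a fitted effect of over 50% in size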
RORgamma inh: inhibitors of mouse ROR gamma transcriptional activity; P51450; Drosophila S2 Gal4-RORgamma UAS-luciferase reporter, 20 h; Potency, µM (highest dose often 53.6 µM), for inactives: at the highest dose activity change, negative = inhibition, hits mostly inhibitors; actives 5.4% (n = 310,000); AID 2551; note: nearly all actives have a fitted effect of over 60% in size
Target sequence (P51450 whole entry, looked up, the tested form may be a part): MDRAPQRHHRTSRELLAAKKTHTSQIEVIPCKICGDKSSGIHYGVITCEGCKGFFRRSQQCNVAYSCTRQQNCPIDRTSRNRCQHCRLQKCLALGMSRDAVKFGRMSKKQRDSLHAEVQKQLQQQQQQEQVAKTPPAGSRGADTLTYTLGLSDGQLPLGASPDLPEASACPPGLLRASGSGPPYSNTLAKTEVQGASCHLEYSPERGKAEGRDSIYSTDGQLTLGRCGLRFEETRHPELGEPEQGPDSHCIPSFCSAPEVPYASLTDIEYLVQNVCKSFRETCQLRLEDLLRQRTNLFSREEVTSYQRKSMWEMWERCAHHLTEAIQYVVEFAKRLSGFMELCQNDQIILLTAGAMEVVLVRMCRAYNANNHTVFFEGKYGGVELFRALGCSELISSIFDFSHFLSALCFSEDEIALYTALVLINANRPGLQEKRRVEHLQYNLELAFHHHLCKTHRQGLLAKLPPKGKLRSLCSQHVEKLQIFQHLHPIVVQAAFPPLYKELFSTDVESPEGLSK
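Luciferase reporter read in Schneider cells carrying Gal4-RORγ (mouse) and UAS-Photinus luciferase; cells given compound 1 h before 700 uM copper sulfate induction, then incubated 20 h at ambient temperature.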
ALDH1A1 block: ALDH1A1 (human) enzyme inhibition; P00352; Purified ALDH1A1, NADH fluorescence, propionaldehyde substrate; Potency, µM (titrated, usually from 75.3 µM), inactives show top-dose activity, negative = inhibition, usual class: inhibitors; actives 7.3% (n = 220,000); AID 1030; active = well fitted inhibition curve with a large enough effect, not every such curve was filed as active; inconclusive = small, poorly fitted or top-dose-only effect, or another doubt; inactive = no such curve, though single readings can be large or run the other way;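 note: plate controls were no enzyme wells and a reference inhibitor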
Sfp inh: blocks B. subtilis Sfp PPTase activity; Q9F4F7; Biochemical Sfp PPTase activity, qHTS; Potency, µM, without a hit: largest response in the series, negative = inhibition, most hits filed as inhibitors; actives 3.5% (n = 310,000); AID 1490;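 note: the enzyme is Sfp with the accession as filed and its product quenches rhodamine fluorescence; 0% = enzyme reaction without inhibitor and -100% = no enzyme wells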
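Buffer: 50 mM Hepes-Na pH 7.6, 10 mM MgCl2, 0.01% Nonidet P-40, 0.01% BSA. Enzyme 15 nM, pre-exposed to compound 15 min; substrates then added and fluorescence change tracked over 30 min.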
PLK1 PBD inh: PLK1 (human) polo-box domain binding inhibition | Plk1 PBD binding of FITC phosphopeptide, fluorescence polarization | actives 2.8% (n = 360,000) | Potency, µM, inactives show max response, negative = inhibition, usual class: inhibitors | P53350; note: series mostly up to about 57 µM; nearly all actives have a fitted effect of over 65% in size
Starred values were filed as active, the others as inactive; u = inconclusive; x = no result given; [ ] = remark or other dose. Unless noted, calls come from the whole dose curve; as a rule, active = well fitted curve in the direction sought with a large enough effect; inconclusive = small, poorly fitted or top-dose-only effect, or another doubt; inactive = no such curve, though single readings can be large; an effect the other way counts as inactive or inconclusive. Unless noted, % is set by controls: 0 for no effect and ±100 for the full control effect; potency is the fitted concentration of half-maximal effect.

SMILES	VP16 counter	RORgamma inh	ALDH1A1 block	Sfp inh	PLK1 PBD inh
O=c1c2oc3nc4c(cc3c2ncn1CCCc1ccccc1)CCCC4	4%	19%	4µM*	-11%	11%
COCCn1c(=O)c(C)nc2cncnc21	-6%	-2%	u	12%	x
O=C(c1cc(S(=O)(=O)Nc2ccccc2F)c(Cl)cc1Cl)N1CCN(CCO)CC1	-4%	-23%	5%	10%	-13%
C=CCn1c2ccccc2c2n[nH]c(=S)nc21	3.5µM*	2.5µM*	x	40µM*	0%
COc1ccc(-c2ccc(C(=O)NCCc3ccccc3)c3occc23)c(C)c1	x	x	x	x	-1%
COC(=O)COc1ccc(-c2ccccc2)cc1C=O	-2%	26%	u	79µM*	-10%
CCOC(=O)C1Nc2ccccc2C2C(O)C(O)CC12 (configuration not stated)	x	x	x	x	38µM*
Cc1ccc(OCC(=O)c2cc(C)n(Cc3cccs3)c2C)c([N+](=O)[O-])n1	3%[10 µM]	16%	u	-13%	-6%
O=C1c2ccccc2C(c2nnnn2-c2ccc3c(c2)OCCO3)N1Cc1cccs1 (configuration not stated)	x	x	x	x	-15%
COc1cccc(-c2nc(NCc3ccccc3)c3ccccc3n2)c1O	u	34%	x	-17%	-9%
COc1ccc(CCNC(=O)c2nn(C)cc2Cl)cc1	5%	-12%	-5%	0%	-7%
Cc1cc(NC(=O)CCCN2C(=O)c3cccc4cccc(c34)C2=O)no1	7%	6%	u	6%	-10%
CC(=O)N1CCc2cc(S(=O)(=O)CCC(=O)NCc3ccc(C)o3)ccc21	-1%	-15%	x	25µM*	-19%
O=C1c2cccnc2C(Nc2ccc(S(=O)(=O)N3CCCCC3)cc2)N1Cc1ccccc1 (configuration not stated)	-2%	45%	-12%	-25%	-11%
N[C@@](CC(=O)O)(Cc1ccccc1)C(=O)O	x	x	-6%[13.5 µM]	x	x
CCC(=O)Nc1ccc(NC(=O)CSc2nc3cc4c(cc3cc2C)CCC4)cc1	0%	-27%	11µM*	u	-2%
O=C(Nc1cccc(F)c1)N1CCC2(CCNCC2)CC1	-6%	3%	u	12%	x
Cc1cnc(CNc2ncnc3ccc(-c4ccccc4C(F)(F)F)cc23)cn1	u	u	-4%	-2%	x
Cc1ccc(-c2csc(N3CCC[C@@H]3C(=O)NCCn3c(C(F)(F)F)nc4ccccc43)n2)cc1	-14%	-32%	x	-7%	-3%
O=[N+]([O-])c1ccc(Cl)cc1P(=O)(O)c1cc(Cl)ccc1[N+](=O)[O-]	x	x	x	x	0%
O=C(NC1CCCC1)C(c1ccncc1)N(Cc1cccs1)C(=O)c1csnn1 (configuration not stated)	-7%	-9%	3.5µM*	20µM*	-22%
O=C1/C(=C/c2cccc(O)c2)SC(=S)N1CC1CCCO1 (configuration not stated)	-14%	-26%	x	13%	u
COc1ccccc1CNC(=O)CSc1nc(C)cs1	2%	0%	3%	19%	1%
CCCCCNC(=O)c1ccc2c(=O)n(CCCN3CCCC3=O)c(=S)[nH]c2c1	-7%[10 µM]	13%	u	-14%	-10%
O=C(NN1C(=O)CSC1=S)c1cccnc1	-8%	-2%	x	56µM*	-8%
SMILES	VP16 counter	RORgamma inh	ALDH1A1 block	Sfp inh	PLK1 PBD inh
CC(C)CN1C(=O)CSCC1(C)C(=O)NC(C)C (configuration not stated)	x	x	x	x	-15%
Cn1nc(-c2ccccc2)cc1NC(=O)[C@@H]1O[C@H](CO)[C@H](O)[C@H](O)[C@H]1O	x	x	x	x	-9%
O=C(NN=C1CCCCCCCCCCC1)c1cccc(S(=O)(=O)N2CCOCC2)c1	-17%	-20%	13µM*	4%	8%
CCCCn1c(SC(C)C(N)=O)nc2cc(C(=O)OC)ccc2c1=O (configuration not stated)	-14%	14µM*	0.6µM*	7%	-7%
O=C(CSc1ncnc2ccccc12)c1ccc2c(c1)OCCO2	0%	-1%	u	11%	-13%
Oc1ccc(N2CCN(c3ncnc4sc5c(c34)CCC5)CC2)cc1	1%	-9%	u	56µM*	-1%
O=C(CNc1cccc([N+](=O)[O-])c1)N/N=C/c1ccc([N+](=O)[O-])o1	-19%[10 µM]	10%	2µM*	-8%	-9%
CCc1ccc(-c2nc(CSCC(=O)N3CCN(c4ncccn4)CC3)c(C)o2)cc1	16µM*	16µM*	u	u	2%
N#CC(c1ccc(Cl)cc1)c1c(Cl)cc(-n2ncc(=O)[nH]c2=O)cc1Cl (configuration not stated)	-2%	13%	x	-9%	x
COc1ccc(CN2CSC(=S)N(Cc3ccccc3)C2)cc1	10µM*	u	x	8%	-4%
Cc1oc(-c2ccccc2Cl)nc1CSCC(=O)NC1CC1	-3%	-4%	-18%	16%	-1%
COc1ccc(-c2cc(C(=O)N3CCCC3)no2)cc1	10µM*	4µM*	x	16%	-4%
CN(C)CCCNc1ncnc2sc(-c3ccccc3)cc12	-12%	2%	x	56µM*	-7%
c1ccc(-c2ccc3ccccc3n2)cc1	x	x	x	x	-15%
C/C(=N\NC(=O)c1cc(O)cc(O)c1)c1ccc(NC(=O)Cc2ccccc2)cc1	26%	u	x	4%	u
CCOC(=O)NC1(NCc2ccccc2)Oc2ccccc2O1	4%	u	22µM*	50µM*	0%
CC(C)NC(=S)NC(=O)/C=C/c1ccc(F)cc1	7.1µM*	1.8µM*	5%	4%	-2%
O=C(NNC(=S)Nc1ccccc1)c1ccncc1	-8%	u	u	3%	-12%
CCOc1ccc(C(=O)c2cccs2)cc1	14%	u	1%	7%	u
O=C(NCc1cc([N+](=O)[O-])ccc1O)c1cccnc1Sc1ccccc1Cl	2.8µM*	3.5µM*	x	-1%	-25%
CCOC(=O)N1CCN(CC(=O)Nc2nccs2)CC1	x	x	x	x	-2%
CCc1nc2ccc(C(=O)NCCCN3CCCC3=O)cn2c1N(CC)C(=O)NCCc1ccccc1	x	x	x	x	-11%
CSc1ccccc1NC(=S)N/N=C/c1cccn1Cc1cccc(C)c1	5µM*	0.89µM*	9%	12%	0%
O=C(Nc1nnc(-c2ccccc2Cl)o1)c1nc2ccccc2s1	u	1.1µM*	12%	-12%	-20%
CC(=O)OCCCNc1cc(SCc2ccco2)c2nonc2c1[N+](=O)[O-]	u	u	7.9µM*	25µM*	u
CC(C)C[C@H](NC(=O)CNC(=O)[C@H](C)NC(=O)[C@H](CC(C)C)NC(=O)[C@H](CCCNC(=N)N)NC(=O)[C@H](Cc1cnc[nH]1)NC(=O)[C@@H](NC(=O)[C@@H](NC(=O)[C@@H]1CSSC[C@H](NC(=O)[C@@H](N)CO)C(=O)N[C@@H](CC(N)=O)C(=O)N[C@@H]([C@@H](C)O)C(=O)N[C@@H](C)C(=O)N[C@@H]([C@@H](C)O)C(=O)N1)C(C)C)[C@@H](C)O)C(=O)N[C@@H](CC(C)C)C(=O)N[C@@H](CO)C(=O)N[C@@H](CCCNC(=N)N)C(=O)N[C@@H](CO)C(=O)NCC(=O)NCC(=O)N[C@H](C(=O)N[C@H](C(=O)N[C@@H](CCCCN)C(=O)N[C@@H](CC(=O)O)C(=O)N[C@@H](CC(N)=O)C(=O)N[C@@H](Cc1ccccc1)C(=O)N[C@H](C(=O)N1CCC[C@H]1C(=O)N[C@H](C(=O)N[C@@H](CC(N)=O)C(=O)N[C@H](C(=O)NCC(=O)N[C@@H](CO)C(=O)N[C@@H](CCCCN)C(=O)N[C@@H](C)C(=O)N[C@@H](Cc1ccccc1)C(N)=O)C(C)C)[C@@H](C)O)C(C)C)C(C)C)C(C)C	-2%	15%	x	3%	x
S=C(Nc1ccc(Br)cc1)NC1CCCC1	10µM*	6.3µM*	-3%	5%	-14%
COc1cc(OC)cc(C(=O)N2CCN(Cc3ccccc3[N+](=O)[O-])CC2)c1	10%	12%	1.4µM*	50µM*	u
